From PubChem BioAssay AID1035470 (Broad Institute, 2014)
Fewer than 10 of roughly 1,800 compounds were called active. Another 16% or so got no clear call; they are omitted.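 How the source made its calls: active means compound lowering the normal-ribosome reporter at least twice as much as the humanized-ribosome reporter, growth loss under a set limit; inconclusive means no clear call, values can overlap the other calls; inactive means the rest.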 Only a sample is shown. Results with a measured potency or affinity are listed apart.

assay: growth inhibition of wild-type GFP E. coli versus G2058-humanized strain, dose response, G2058 mutant RFP vs wild-type GFP, cherry-pick, two tests (AID 1035470); details: E. coli WT-GFP vs G2058-humanized RFP, fluorescence, 24 h; series mostly up to 50 µM

outcome, inactive:
Cc1ccc(Cc2c(-c3ccc(C#N)cc3)nc3ccc(Br)cn23)cc1
CCOC(=O)c1cnc2ccc(OCC)cc2c1NCCCN1CCOCC1
CCOC(=O)C(CC)Sc1cc(C)nc2ccc(OC)cc12 (configuration not stated)
COc1ccc(C(=O)COc2ccc(F)cc2)c(O)c1
Cc1cccc(-c2cc3nc4c(c(N5CCOCC5)n3n2)CCCC4)c1
Cc1cccc(NS(=O)(=O)c2cc3c(cc2C)NC(=O)CO3)c1
Cc1cccc(OCCn2c(=O)oc3ccc(C)cc32)c1
CC(=O)Nc1cccc(NC(=O)CCN2C(=O)c3ccccc3S2(=O)=O)c1
c1cncc(-c2nc3cc4ccccc4cc3[nH]2)c1
Cc1ccccc1S(=O)(=O)c1cc2ccccc2nc1N
COc1ccccc1-c1noc2ncnc(Nc3ccccc3C)c12
COc1ccccc1Cc1c(-c2ccc(F)cc2)nc2ccc(Br)cn12
COc1ccc(-c2nc(C3CCCCC3)no2)cc1OC
c1ccc(Sc2ncnc3ccccc23)cc1
COc1cccc(NC(=O)C(C)SCc2ccccc2)c1 (configuration not stated)
Cc1cc(Br)ccc1NC(=O)c1ccco1
O=C(CSCc1cnn(-c2ccccc2)c1-n1cccc1)NCc1cccnc1
O=C(Nc1ccc(Cl)c(Cl)c1)c1ccc(Cl)c(Cl)c1
O=[N+]([O-])c1ccc2nc(-c3ccccc3[N+](=O)[O-])[nH]c2c1
O=c1c2ccccc2nc(SCc2ccccc2)n1CC1CCCO1 (configuration not stated)
CCOCCCNC(=O)C(NC(=O)c1ccccc1O)c1ccc(C)cc1 (configuration not stated)
COc1ccc(Nc2nc(N)c([N+](=O)[O-])c(N3CCCC3)n2)cc1
CS(=O)(=O)c1ccc(Cl)c(NC(=O)CSc2nncn2-c2ccccc2)c1
c1ccc(CSCc2ccccc2)cc1
O=C(Nc1ccc(Cl)c(Cl)c1)N[C@@H]1CC[C@@H](CCn2cc(C3CCCCC3)nn2)O[C@H]1CO
CCOc1ccc(NC(=O)CCc2nnc3ccc(N4CCC(C)CC4)nn23)cc1
Cc1csc(SCc2nc3scc(-c4ccccc4)c3c(=O)[nH]2)n1
CC(C)(C)c1ccc2c(c1)C(c1ccc3c(c1)OCO3)CC(=O)O2 (configuration not stated)
Cc1ccccc1Nc1c(-c2cccnc2)nc2ccc(Br)cn12
CC1(CCC(=O)N2CCCC(N3CCN(c4ccc(F)cc4)CC3)C2)CC1 (configuration not stated)
C=CCn1c(C)cc(C(=O)CSc2nnc(C3CC3)n2C2CC2)c1C
c1ccc(-c2sc3ccccc3c2-c2ccc(OCCN3CCCCC3)cc2)cc1
CN(C(=O)COC(=O)CSc1ccc(C(N)=O)cc1[N+](=O)[O-])C1CCCCC1
CC(C)OCCCNC(=O)c1ccc(CS(=O)(=O)c2cccc(C(F)(F)F)c2)o1
COc1ccc(C(=O)Nc2cccc3ccccc23)cc1
CCS(=O)(=O)N1CCN(c2ccc([N+](=O)[O-])c(NCC3CCCO3)c2)CC1 (configuration not stated)
Cc1nn(S(=O)(=O)c2ccc(Cl)cc2)c(C)c1Sc1ccc([N+](=O)[O-])cc1
C[C@@H]1CN([C@@H](C)CO)C(=O)c2cc(NC(=O)Nc3cccc4ccccc34)ccc2O[C@@H](C)CCCCO[C@@H]1CN(C)C(=O)CCCN(C)C
O=C(COC(=O)C1CC2C=CC1C2)NCCc1ccccc1 (configuration not stated)
O=C(CN1CCCCC1)Nc1ccccc1-c1ccccc1
CN(Cc1ccc(Cl)s1)C(=O)CNC(=O)CNC(=O)c1ccc(Cl)cc1Cl
Cn1c(SCC(=O)Nc2ccccc2-c2ccccc2)nnc1-c1ccco1
O=C(CCCOc1ccccc1)NCCc1nc2ccccc2[nH]1
O=C(Cc1cccc(NC(=O)C2CCN(C(=O)C3CCCCC3)CC2)c1)Nc1cccc(C(=O)N2CCCC2)c1
COc1ccc(-c2noc(=O)n2Cc2ccccc2Cl)cc1
CN1CCSc2ccc(C(=O)Nc3cccc(F)c3)cc21
CC(C)c1ccc(-c2nc3ccccc3s2)cc1
Cc1ccc(-n2cc(CNCCN3CCOC3=O)c(-c3ccc(F)cc3)n2)cc1
Cc1ccc(NC(=O)c2ccc3ncsc3c2)cc1S(=O)(=O)N(C)C
CN(Cc1ccc([N+](=O)[O-])cc1)c1ccccc1
COc1ccc(CN2CCNC(=O)C2CC(=O)NCCCC2CCCC2)c(C)c1C (configuration not stated)
O=C1CCCCC1Nc1ccc(Br)cc1 (configuration not stated)
C[C@@H]1CCCCO[C@@H](CN(C)C)[C@@H](C)CN([C@H](C)CO)C(=O)c2cc(NC(=O)Nc3cccc4ccccc34)ccc2O1
COc1ccc(NC(=O)CSc2n[nH]c(-c3ccncc3)n2)c([N+](=O)[O-])c1
Brc1ccc(Nc2ncnc3[nH]ncc23)cc1
Cc1cccc(-c2ccc([C@@H]3[C@@H](CO)N4CCCCN(S(=O)(=O)c5ccccc5C)C[C@H]34)cc2)c1
C[C@@H]1CN([C@@H](C)CO)S(=O)(=O)c2ccc(Br)cc2O[C@H]1CN(C)C(=O)c1ccccc1
Cc1cc(C)c(OCCN(C)Cc2ccccc2)c(Br)c1
C[C@@H](Nc1nc(-c2ccccc2)nc2c1oc1ccccc12)C(=O)O
CCOC(=O)c1ccc(NC(=O)c2ccc(OC(C)C)c(OC)c2)cc1
O=C(C[n+]1ccc(Cc2ccccc2)cc1)Nc1ccc([N+](=O)[O-])cc1Cl
O=C(OCC1COc2ccccc2O1)c1ccccc1F (configuration not stated)
O=C(Nc1ccc(-c2nnc3n2CCCCC3)cc1)c1cc2ccccc2o1
COc1cccc(NC(=O)c2ccc(-c3ccc([N+](=O)[O-])cc3)o2)c1
COc1ccc(NC(=O)c2cccc(Oc3ccc([N+](=O)[O-])cc3Cl)c2)cc1
O=C1CSC(c2cccnc2)N1Cc1ccc(Cl)c(Cl)c1 (configuration not stated)
COc1ccccc1NC(=O)N1CCCCN2[C@@H](CO)[C@H](c3ccc(C#Cc4ccccc4)cc3)[C@@H]2C1
C#CC(C)(C)NC(=O)c1ccc(-c2ccccc2F)cc1
CS(=O)(=O)Nc1ccccc1C(=O)NCCSc1ccccc1
COc1ccc(-c2cc(C(=O)O)nc3ccc4ccccc4c23)cc1OC
Oc1ccc(-c2csc(Nc3ncccn3)n2)cc1
CN(C)S(=O)(=O)c1ccc2oc(SCC(=O)NCC(F)(F)F)nc2c1
